Test results reported in the supplement of paper PMC7156485.
± gives the standard deviation of the averaged measurements.

Assays:
Settings in all cases: concentration: 10 µM; 24 h
HCC1569 [1] = test: cell number relative to DMSO (% of DMSO); higher = more cells (less growth inhibition / toxicity)
Outline: (§1)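 For HCC1569 and TDF cells, compounds at 10 µM were applied for 24 h at 37 °C in triplicate in 384-well plates. Cells were fixed in 3.7% formaldehyde, stained for H1.0 and with DAPI, and imaged at ×10 over six fields per well. The endpoint, H1.0 nuclear intensity or cell number, is shown as percent of the plate control using the median of replicates. Positional effects were smoothed for HCC1569 only.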

TDF [2] = test: as above
Outline: as §1

TDF [3] = test: H1.0 immunofluorescence intensity relative to DMSO (% of DMSO); higher = stronger H1.0 induction, active = 120 or more
Outline: as §1

HCC1569 [4] = test: H1.0 immunofluorescence intensity relative to DMSO (% of DMSO); higher = stronger H1.0 induction, active = 140 or more
Outline: as §1
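For H1.0 immunofluorescence intensity relative to DMSO in this document: TDF is a line of transformed human dermal fibroblasts of mesenchymal origin.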
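For cell number relative to DMSO in this document: TDF denotes transformed human dermal fibroblasts of mesenchymal origin.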

SMILES | cell number (HCC1569 [1]) | cell number (TDF [2]) | H1.0 immunofluorescence intensity (TDF [3]) | H1.0 immunofluorescence intensity (HCC1569 [4])
NC(N)=Nc1nc(CSCCC(N)=NS(N)(=O)=O)cs1 [Famotidine] | 102 | 102 | 94.4 (inactive) | 89.7 (inactive)
CN(C)CC(C)(C)CNc1nn2c(-c3ccccc3)nnc2cc1C1CCC1 | 101 | 103 | 99.9 (inactive) | 92.2 (inactive)
CNc1cc2c(Nc3cccc(Br)c3)ncnc2cn1 | 87.2 | 95.7 | 91.3 (inactive) | 135 (inactive)
Cc1ncc([N+](=O)[O-])n1CC(C)O (stereo not drawn) [Secnidazole] | 102 | 96.6 | 93.5 (inactive) | 107 (inactive)
C[C@H](C#Cc1ccc(Cc2ccc(F)cc2)s1)N(O)C(N)=O | 98 | 92 | 100 (inactive) | 99.7 (inactive)
C=C[C@]1(C)C[C@@H](OC(=O)CO)[C@]2(C)[C@H](C)CC[C@]3(CCC(=O)[C@H]32)[C@@H](C)[C@@H]1O | 96.4 | 115 | 106 (inactive) | 95.9 (inactive)
CCOC(=O)C1=C(C)NC(C)=C(C(=O)OC)C1c1cccc([N+](=O)[O-])c1 (stereo not drawn) [Nitrendipine] | 97.8 ± 5.5 | 101 ± 10 | 101 (inactive) | 122 (inactive)
OB1OCc2cc(F)ccc21 [5-fluoro-2,1-benzoxaborol-1(3H)-ol] | 104 | 104 | 95.6 (inactive) | 98.5 (inactive)
O=C(O)c1cn(-c2ccc(F)cc2)c2cc(N3CCNCC3)c(F)cc2c1=O [Sarafloxacin] | 105 | 95.3 | 99.5 (inactive) | 95.9 (inactive)
Nc1c2c(nc3ccccc13)CCCC2O.O=C(O)C=CC(=O)O (stereo not drawn) [Hydroxytacrine maleate] | 104 | 103 | 96.8 (inactive) | 83.4 (inactive)
CC(CSC(=O)c1ccccc1)C(=O)N1CC(Sc2ccccc2)CC1C(=O)[O-].CC(CSC(=O)c1ccccc1)C(=O)N1CC(Sc2ccccc2)CC1C(=O)[O-].[Ca+2] (stereo not drawn) | 106 | 119 | 93.2 (inactive) | 95.4 (inactive)
N=C(N)c1ccc(OCCCCCOc2ccc(C(=N)N)cc2)cc1.O=S([O-])OCCO.O=S([O-])OCCO [Pentamidine isethionate] | 93.1 | 90.6 | 103 (inactive) | 97.2 (inactive)
O=C1NC(=O)c2cc(Nc3ccc(F)cc3)c(Nc3ccc(F)cc3)cc21 | 93.4 | 110 | 93.4 (inactive) | 133 (inactive)
Cl.NC1(C(=O)O)CCCCC1 [1-Amino-1-cyclohexanecarboxylic acid hydrochloride] | 100 | 106 | 95.3 (inactive) | 86.6 (inactive)
CNCCCN1c2ccccc2CCc2ccccc21.Cl [Desipramine hydrochloride] | 102 | 97.5 | 98.7 (inactive) | 92.6 (inactive)
CC(N)(Cc1ccc(O)cc1)C(=O)O (racemic) [DL-alpha-Methyl-p-tyrosine] | 103 | 117 | 114 (inactive) | 106 (inactive)
Nc1sc2c(c1C(=O)c1ccc(Cl)cc1)CCCC2 | 102 | 96.8 | 95 (inactive) | 98.9 (inactive)
O=C1NC(=O)C(c2ccccc2[N+](=O)[O-])=C1Nc1ccc(O)c(Cl)c1 | 96.8 | 107 | 97.8 (inactive) | 111 (inactive)
CN(CC=CC#CC(C)(C)C)Cc1cccc2ccccc12 [Terbinafine] | 104 | 110 | 99.6 (inactive) | 104 (inactive)
CCC(NC(C)C)C(O)c1ccc(O)c2[nH]c(=O)ccc12.Cl (stereo not drawn) [Procaterol.HCl] | 101 | 105 | 83.2 (inactive) | 112 (inactive)
Nc1ccc2c3c(cccc13)C(=O)NC2=O [4-Amino-1,8-naphthalimide] | 94.1 | 77.8 | 104 (inactive) | 150 (active)
CNC(CC(C)C)C(=O)NC1C(=O)NC(CC(N)=O)C(=O)NC2C(=O)NC3C(=O)NC(C(=O)NC(C(=O)O)c4cc(O)cc(O)c4-c4cc3ccc4O)C(O)c3ccc(c(Cl)c3)Oc3cc2cc(c3OC2OC(CO)C(O)C(O)C2OC2CC(C)(N)C(O)C(C)O2)Oc2ccc(cc2Cl)C1O.Cl (stereo not drawn) [Vancomycin hydrochloride from Streptomyces orientalis] | 99.6 | 108 | 90.4 (inactive) | 101 (inactive)
